# Source: PubChem (several laboratories)
# HSP90 inh: inhibitors of HSP90 luciferase refolding in rabbit reticulocyte lysate. luciferase refolding luminescence, 3 h. inhibition, % at 5.6 µM. 290,000 tested, 0.91% active. AID 1789;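 active = inhibition above the screen-wide mean plus 3 SD, computed separately per campaign, cut at about 16% in these data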;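 note: 0% = DMSO wells and 100% = 60 µM geldanamycin wells; inhibitors lower the luminescence because luciferase stays unfolded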
# dFosB activator: enhances mouse delta FosB homodimer DNA binding. P13346. purified delta FosB, TAMRA-CDK5 oligo fluorescence polarization; percent of positive-control signal above neutral wells. activation, % at 25 µM. 340,000 tested, 0.99% active;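 active = mean activation above about 17%, with every replicate also reaching it, limit read from the data, passing the limit was not always enough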
# Target sequence (P13346 whole entry, looked up): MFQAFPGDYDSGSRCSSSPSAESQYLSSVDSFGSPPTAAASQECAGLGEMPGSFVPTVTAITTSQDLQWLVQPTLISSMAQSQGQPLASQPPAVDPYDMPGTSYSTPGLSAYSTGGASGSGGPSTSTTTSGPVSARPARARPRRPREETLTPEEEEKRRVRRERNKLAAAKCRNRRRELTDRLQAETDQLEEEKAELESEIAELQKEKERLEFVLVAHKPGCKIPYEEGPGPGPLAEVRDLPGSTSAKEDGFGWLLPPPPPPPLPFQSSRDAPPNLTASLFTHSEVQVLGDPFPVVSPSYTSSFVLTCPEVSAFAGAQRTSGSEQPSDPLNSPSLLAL
# HSF-1 act: increases HSF-1 driven luciferase reporter signal; NIH3T3-HGL HSF-1 luciferase reporter, MG132, 8 h; 100% = twice DMSO control signal; activation, % at 9 µM; 300,000 tested, 1.7% active;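 active = mean replicate activation of at least 50% with a set share of replicates each reaching 50%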;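 note: 0% = median of the neutral control wells and 100% = twice that signal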
# HSF1 inhib: HSF1 inhibition; activity change, negative = inhibition, % at 7.5 µM (by protocol); 300,000 tested, 0.77% active; NIH3T3-HGL HSE-luciferase, MG132-induced, luminescence 8 h; stronger effect = lower value;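 active = more than half of replicate wells show activity change below -50%, luminescence cut by over half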;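 note: luciferase reports HSF-1 transcriptional activity via heat shock element; 0% = median of DMSO wells and -100% = zero luminescence signal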
# MPTP block: inhibitors of mitochondrial permeability transition pore; isolated mouse mitochondria, Ca2+ swelling absorbance, 30 min; inhibition, % at 10 µM; 360,000 tested, 1.4% active; AID 602449;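 active = inhibition of 50% or more, scaled per plate between neutral and stimulator controls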;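 note: 0% = DMSO wells given calcium and 100% = 1 mM EGTA wells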
# Platelet DG rel: modulates dense granule release in human platelets; 300,000 tested, 0.22% active; inhibition, %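 (compounds screened at 7.5 µM in platelet-rich plasma)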; human platelet-rich plasma, SFLLRN dense granule ATP release, luminescence;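 active = mean replicate score, as percent of positive control, at or above 50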
# The depositor's hits bear a star; . = no result shown. Hits are enriched below; roughly 4.9% of the tested compounds scored in any of these assays.
SMILES,HSP90 inh,dFosB activator,HSF-1 act,HSF1 inhib,MPTP block,Platelet DG rel
O=C(Cn1c(/C=C/c2ccccc2)nc2ccccc21)Nc1ccc(F)cc1,4.3,-0.7,56.8*,38.6,42.0,7.4
CCN1CCSc2ccc(C(=O)NCc3ccc(OC(C)C)cc3)cc21,-3.0,-8.0,77.2*,59.9,0.9,16.6
COc1cc(CC(=O)OCC(=O)NCc2ccco2)cc(OC)c1OC,.,1.5,.,.,-2.8,.
O=[N+]([O-])c1nn(-c2ccc3c(c2)OCCO3)n(O)c1=Nc1ccc(Cl)cc1,8.6,-10.9,-83.6,-79.2*,1.4,3.6
CCc1ccccc1NC(=O)c1nnn(CC(=O)Nc2cccc(C)c2)c1N,5.0,7.4,-3.6,5.1,-4.4,-4.9
Cc1c(N)ccc(-n2nc3ccccc3n2)c1C,.,.,-12.0,0.1,1.6,1.4
COc1ccc(C(=O)O/N=C(\C)c2ccccc2)cc1,-0.4,-8.1,1.1,-6.9,1.4,64.9*
COc1cc(/C=N/Nc2snc(SC)c2C#N)ccc1O,-2.1,-1.4,74.6*,46.3,2.3,6.0
CCc1nnc(NC(=O)[C@@H](NC(=O)c2cc(OC)cc(OC)c2)C(C)C)s1,0.0,-13.3,13.2,-8.4,0.3,7.3
COc1cc(/C=N/NC(=O)c2ccncc2)ccc1OCC(=O)Nc1ccccc1,-6.1,-8.6,-1.3,9.8,0.7,14.8
O=C(Nc1ccc2ccccc2c1)c1cccc(F)c1,-0.6,0.0,79.0*,39.2,1.5,18.5
COc1cccc(N/C=C/c2onc(C)c2[N+](=O)[O-])c1,-0.1,-2.5,65.7*,32.3,0.9,2.7
CC1(C(=O)NCc2ccccc2Br)CCN1Cc1ccc2ccccc2c1 (stereo not drawn),.,.,.,.,0.9,.
COc1cccc(/C=C/C(=O)NCc2ccc3c(c2)OCO3)c1,-2.3,-1.4,-87.2,-84.9*,0.9,-12.2
O=[N+]([O-])c1ccc(COc2cccc(CNc3ccc(Br)cc3)c2)cc1,-3.5,-12.5,23.8,22.6,13.3,-6.5
Cc1cc(C)n(CC(O)Cn2c3ccc(Br)cc3c3cc(Br)ccc32)c(=O)n1 (stereo not drawn),1.0,19.9*,28.9,4.4,-0.4,0.5
O=C(CCC(=O)Nc1ccc(F)cc1)N/N=C/c1ccc(Br)cc1,0.3,7.4,-5.0,5.0,0.4,5.7
CC(C)(C)C1CCc2c(sc3ncn(N)c(=N)c23)C1 (stereo not drawn),-2.9,0.9,-5.0,-10.0,9.4,1.9
CSCCC(c1nnnn1C1CCCCC1)N1CCN(C/C=C/c2ccccc2)CC1 (stereo not drawn),.,.,.,.,-0.8,.
CN(C(=O)c1cccc(NC(=O)Cc2ccc(NC(=O)C3CCCN(C(=O)C4CCC4)C3)cc2)c1)C1CCCCC1 (stereo not drawn),.,-18.0,.,.,0.4,.
COC(=O)CCC(=O)COc1ccc(OC)cc1C#N,2.5,2.9,52.5*,39.2,-2.6,-1.5
CCC(C)Sc1cc(C)c(C#N)c2nc3ccccc3n12 (stereo not drawn),-3.1,-8.2,12.6,-6.1,10.5,-3.2
COc1ccc(Cl)cc1S(=O)(=O)NC(C)c1cnn(-c2ccccn2)c1C (stereo not drawn),.,.,.,.,-0.4,.
CC(=O)/C=C1/C(=O)Nc2ccccc21,4.4,1.3,187.1*,164.7,-1.1,10.9
O=C(N/N=C/c1cccc(Br)c1)C1CC(=O)N(c2ccccc2)C1 (stereo not drawn),2.4,-12.8,4.9,2.1,-1.1,.
SMILES,HSP90 inh,dFosB activator,HSF-1 act,HSF1 inhib,MPTP block,Platelet DG rel
O=C(Nc1ccc2sccc2c1)c1ccc(Cl)s1,-4.1,-2.7,72.2*,33.8,0.6,16.3
Cc1ccc(N(C(C)C(=O)O)S(=O)(=O)c2c(C)[nH]c(=O)[nH]c2=O)cc1 (stereo not drawn),.,16.1*,1.6,-5.2,-0.8,3.2
Cc1cc(C)c(OCCCCn2cnc3ccccc3c2=O)c(C)c1,0.7,-13.7,56.3*,23.2,-0.4,-4.0
CC1(C)C=C2C(=NN(c3ccccc3)C(N)=C2C#N)CO1,-0.7,-9.3,-78.1,-70.9*,0.8,-3.7
COc1ccc(Cn2nnnc2C(c2ccc3ncccc3c2)N2CCN(C3CCCCC3)CC2)cc1 (stereo not drawn),0.6,-20.3,1.9,-8.6,0.2,3.6
CCn1nc(C)c(CNC(=O)Nc2ccccc2C(=O)OC)c1C,0.4,-0.5,0.4,3.3,-0.3,6.5
COc1ccc2c(c1)oc(=O)c1c3ccccc3[nH]c21,1.8,-2.9,71.0*,21.1,16.1,9.7
CCOc1cc(N2CCOCC2)c(OCC)cc1NC(=O)Cc1cccc2ccccc12,-6.4,-10.4,121.2*,74.4,-1.4,1.7
CC(=O)c1c(C)[nH]c(C(=O)OCC(=O)Nc2cccc(S(=O)(=O)N(C)C)c2)c1C,-3.1,-3.9,-3.3,-4.4,-0.9,6.8
COCC(=O)N1CCC(n2nccc2NC(=O)c2ccccc2OC)CC1,1.9,1.0,-17.1,2.5,-1.3,-8.1
OCC[C@@H]1C[C@@H](O)[C@H](O)[C@@]2(Cc3ccccc3CO2)O1,-1.1,-2.3,-74.4,-66.1*,-0.6,0.7
Nc1nnnn1CC(=O)N/N=C/c1ccccn1,-3.0,-3.2,98.2*,47.9,2.3,-3.6
O=C(Nc1ccc(Oc2ccccc2)cc1)C1CCCO1 (stereo not drawn),-2.3,-4.1,22.6,0.8,0.1,-1.4
Clc1cccc(N/N=C/c2ccc(N3CCOCC3)cc2)c1,-1.2,-12.8,-18.1,-22.4,2.1,2.1
COc1cc(/C(C)=N/N2CCN(c3ccccc3OC)CC2)ccc1O,-5.2,1.7,16.5,3.9,0.7,.
COc1cc2[nH]c(=S)n(Cc3ccc(C)cc3)c(=O)c2cc1OC,0.8,-4.0,-4.7,-7.4,7.8,5.4
OCC1(CCCc2ccccc2)CCN(C2CCC2)CC1,-2.6,-0.3,0.4,-2.7,0.4,-1.5
Cc1cc(C)c2[nH]c(=O)c(CN(CC3CCCO3)S(=O)(=O)c3ccc4c(c3)OCCO4)cc2c1 (stereo not drawn),-0.8,-22.0,59.5*,23.7,-1.7,17.4
CCOC(=O)N(C)C[C@@H]1OCc2cnnn2CCCC(=O)N([C@@H](C)CO)C[C@@H]1C,.,.,.,.,-0.4,.
O=C(NCc1ccc2c(c1)OCO2)c1nnc(Cc2ccc(F)cc2)o1,3.6,-3.3,-12.2,-3.9,-2.2,1.2
CCOC(=O)CSc1cc(C)c(C#N)c2nc3ccccc3n12,1.2,-15.3,58.5*,21.2,29.6,-4.5
COc1cccc(C(=O)NC2CCCC2)c1,-4.2,-1.4,69.7*,24.9,-1.1,2.1
CCCNC(=O)COc1coc(CN2CCN(c3ccccc3OC)CC2)cc1=O,7.6,0.0,-79.8,-72.5*,-0.4,-1.8
